Laboratory results: the supplement of paper PMC10981050
Where “and” joins values, the source holds several entries; their conditions need not be identical. Equal values may be shown once. Where a name gives a salt, the structure may show the parent alone.

What was measured:
Assay in all cases: cell viability relative to vehicle control; higher = less cytotoxic
Settings in all cases: 10 µM
[1] = system: K562
How it was run: (§1)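 After removal of identity-inconsistent compounds, the Selleck bioactive, kinase and epigenetic probe libraries were screened on CRISPR-edited mutant clones and isogenic wild-type clones of four leukaemia lines. Plates were 384-well, each well holding 2000 cells in 50 µL medium and receiving a single 10 µM acoustically dispensed dose. CellTiter-Glo luminescence was read 48 h later, after the supernatant was taken off. Genedata Screener was used to express viability as percent of the on-plate vehicle control.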

[2] = system: MARIMO
How it was run: as §1

[3] = system: MOLM14
How it was run: as §1

[4] = system: OCI-AML2
How it was run: as §1

SMILES	cell viability ([1]; SRSF2 genotype: SRSF2 P95H/wt)	cell viability ([1]; SRSF2 genotype: SRSF2 wt/wt) [%]	cell viability ([2]; SRSF2 genotype: SRSF2 P95H/wt) [%]	cell viability ([2]; SRSF2 genotype: SRSF2 wt/wt) [%]	cell viability ([3]; SRSF2 genotype: SRSF2 P95H/wt) [%]	cell viability ([3]; SRSF2 genotype: SRSF2 wt/wt) [%]	cell viability ([4]; SRSF2 genotype: P95H/wt) [%]	cell viability ([4]; SRSF2 genotype: wt/wt) [%]
COc1cnc(NS(=O)(=O)c2ccc(N)cc2)nc1 [Sulfameter (Bayrena)]	98.4% and 101%	98.9	106	96	105	102	115	99
O=C(O)CC(O)(CC(=O)OCc1ccc(O[C@@H]2O[C@H](CO)[C@@H](O)[C@H](O)[C@H]2O)cc1)C(=O)OCc1ccc(O[C@@H]2O[C@H](CO)[C@@H](O)[C@H](O)[C@H]2O)cc1 (some centres not stated) [Parishin B]	106% and 105%	109	103	98.4	113	105	99.6	100
O=c1cc[nH]c(=S)[nH]1 [2-Thiouracil]	101% and 103%	100	98.6	109	106	106	107	104
O=C(NC1CCN(CCCCC2(C(=O)NCC(F)(F)F)c3ccccc3-c3ccccc32)CC1)c1ccccc1-c1ccc(C(F)(F)F)cc1 [Lomitapide Mesylate]	0.41% and 0.38%	0.33	0.5	0.68	0.26	0.3	0.27	0.3
Cc1ccc(-c2n[nH]c3c2C(c2cccc(O)c2)N(c2ccc(C(=O)O)cc2)C3=O)cc1 (configuration not stated)	104% and 100%	105	101	106	100	107	104	106
Oc1ncnc2[nH]ncc12 [Allopurinol (Zyloprim)]	99% and 99.5%	104	97.1	98.3	99.3	96	101	104
O=C(O)C(Cc1c[nH]c2ccccc12)N1C(=O)c2ccccc2C1=O (configuration not stated)	104% and 96.9%	103	96.8	104	99.2	99.3	93.2	98.5
CN1CCN(CCCN2c3ccccc3Sc3ccc(C(F)(F)F)cc32)CC1 [Trifluoperazine 2HCl]	25.7% and 36.9%	46.2	52.5	50.8	45.9	58.7	47.6	46.7
COCCCOc1cc(C[C@@H](C[C@H](N)[C@@H](O)C[C@H](C(=O)NCC(C)(C)C(N)=O)C(C)C)C(C)C)ccc1OC [Aliskiren Hemifumarate]	104% and 99.9%	95.5	92.3	101	91.8	98.7	92.5	106
CCCCN(Cc1ccc(C(=O)NO)cc1)C(=O)Nc1ccccc1 [Nexturastat A]	23.9% and 35.1%	45.5	6.74	21	7.82	2.04	3.08	7.67
Nc1nc(NC2CC2)cc(-c2cccc(Cl)c2Cl)n1	26.5% and 36.8%	41.5	41.3	38	34.5	21.5	60.8	48.5
CCOC(=O)C1OC1C(=O)NC(CC(C)C)C(=O)NCCC(C)C (configuration not stated)	103%	97.2	96.3	101	88.7	101	98.5	104
O[C@H]1[C@H]2c3cc4c(cc3CN3CCC(=C[C@@H]1O)[C@H]23)OCO4 [Lycorine hydrochloride]	18.7% and 26.8%	28.4	22.9	21	20.3	7.64	0.76	2.07
CCCCNc1cc(C(=O)O)cc(S(N)(=O)=O)c1Oc1ccccc1 [Bumetanide]	105% and 102%	102	96.5	108	105	101	99.9	110
CCOC(=O)[C@H](CCc1ccccc1)N[C@H]1CCc2ccccc2N(CC(=O)O)C1=O [Benazepril hydrochloride]	109% and 106%	108	101	111	95.9	98.9	93.3	102
CC(C(=O)Nc1cccc(/N=C/c2c(O)ccc3ccccc23)c1)c1ccccc1 (configuration not stated) [Salermide]	82.7% and 84.2%	83.2	90.8	93.8	104	101	88.6	90.3
NC(=O)N1c2ccccc2C=Cc2ccccc21 [Carbamazepine (Carbatrol)]	95.3% and 86.7%	90.3	81.3	97.6	88.3	87.9	92	104
CS(=O)(=O)c1cccc(CNc2nc(Nc3ccc4c(c3)CCC(=O)N4)ncc2C(F)(F)F)c1	77% and 90.4%	98.3	49.7	48.8	8.16	5.1	9.56	16.9
Oc1ccc(Cc2nc3c(Cc4ccccc4)nc(-c4ccc(O)cc4)cn3c2O)cc1 [Coelenterazine]	96.7% and 92.9%	101	94.9	93.5	86.2	97	98.8	98
